# Results: PubChem BioAssay AID1347070 (National Center for Advancing Translational Sciences (NCATS), 2019)
# In all, about 94,000 compounds went through this assay and about 20 (0.02%) were called active. Roughly 1% stayed inconclusive and do not appear here. Calls follow the shape of the dose curve; as a rule, active = well fitted activation curve with a large enough effect; inconclusive = small, poorly fitted or top-dose-only effect; inactive = flat fitted curve, though single readings scatter. The list is a sample of the results.
# Assay: qHTS of alpha-syn Inhibitors: NCGC Sytravon Library Screen
# Settings: S. cerevisiae alpha-synuclein toxicity rescue, BacTiter-Glo growth, 24 h; series mostly up to 46.1 µM
# Text: The goal of this project is to identify new chemical probes capable of reversing the toxicity associated with the Parkinson disease-related protein, alpha-synuclein. Compounds will be selected on their ability to restore growth in yeast cells expressing toxic levels of alpha-synuclein. These compounds will provide a complementary approach to deciphering the tangled mechanisms of toxicity and protection that we have uncovered through genome-wide genetic screens and are beginning to uncover in a large-scale proteomics analysis with mass spectroscopy. To this end, a miniaturized assay was developed to be screened against the Molecular Libraries Small Molecule Repository (MLSMR) to discover alpha-synuclein inhibitors. […] The phenotype of interest will be that of an Activator and this screen is run against the NCGC Sytravon Library collection. NIH Chemical Genomics Center [NCGC] NIH Molecular Libraries Probe Centers Network [MLPCN] MLPCN Grant: NS060957 Assay Submitter (PI): Susan Lindquist, Whitehead Institute/MIT
# Dispense 2.5 microL yeast galactose medium per 1536-well plate, pin compound, dispense 2.5 microL alpha-synuclein expressing yeast in galactose medium at OD600=0.02 (pregrown in raffinose medium to mid-log phase) per well, incubate for 24 hr at 30 deg C, and cell growth will be measured using 5 microL of Bactiter/Glo reagent to entire plate and read using Luminescence Protocol in ViewLux.
row,SMILES,outcome
1,COc1cc(CNC2CCCC2)c(Br)cc1OCc1ccccc1,inactive
2,Cc1ccc(C(=O)N[C@H](C(=O)N2CCN(c3ncccn3)CC2)C(C)C)cc1,inactive
3,Cc1nnc(SC(C(=O)c2ccccc2)c2ccccc2)[nH]c1=O (configuration not stated),inactive
4,CCOC(=O)C1=C(CC)OC(N)=C(C#N)C1c1ccc(F)cc1F (configuration not stated),inactive
5,COc1ccc(NC(=O)C2=C(C)NC(=O)NC2c2ccccc2[N+](=O)[O-])cc1 (configuration not stated),inactive
6,NC(=O)CCN1CCN(S(=O)(=O)/C=C/c2ccccc2)CC1,inactive
7,COc1ccccc1N1CCN(CC(=O)NCCc2ccc(S(N)(=O)=O)cc2)CC1,inactive
8,O=C(O)Cc1csc(-c2cccc(Oc3ccccc3)c2)n1,inactive
9,O=C(CN1CCCCCC1)NCCN1C(=O)S/C(=C\c2ccccc2Cl)C1=O,inactive
10,CCOC(=O)c1cnn2c(SC)ncnc12,inactive
11,CCCCN1C(=O)C(CC(=O)NCc2cccs2)CC(C(=O)N2CCOCC2)=C1C (configuration not stated),inactive
12,OCCC#Cc1ccc(CN2CCN(Cc3ccsc3)C(CCO)C2)cc1 (configuration not stated),inactive
13,CCC(CC)C(=O)Nc1c2c(nn1-c1ccc(C)cc1)CS(=O)(=O)C2,inactive
14,Cc1cccc(NC(=O)CCn2c(=O)oc3ccccc32)c1,inactive
15,CCCCN(C(=O)CSCc1ccc(C)cc1)c1c(N)n(Cc2ccccc2)c(=O)[nH]c1=O,inactive
16,O=C(CN1CCCSc2ccccc21)N1CCN(S(=O)(=O)c2ccccc2)CC1,inactive
17,O=C(C1CCCO1)N1CCN(C(=O)C23CC4CC(CC(C4)C2)C3)CC1 (configuration not stated),inactive
18,CCOC(=O)C(C(=O)c1ccccc1)C(c1ccccc1)c1nccc2ccccc12 (configuration not stated),inactive
19,COc1cccc(N2CC(C(=O)NCc3n[nH]c(=O)c4ccccc34)CC2=O)c1 (configuration not stated),inactive
20,CCCCS(=O)c1snnc1C (configuration not stated),inactive
21,Cc1ccc(NC(=O)NC(=O)N(C2CCCCC2)S(=O)(=O)c2ccccc2)cc1,inactive
22,O=C(Nc1ccccc1C(=O)N1CCOCC1)c1ccc(CSc2ccccc2)cc1,inactive
23,CCN(CC)C(=O)C1=C(C)N(Cc2ccc(OC)cc2)C(=O)C(CC(=O)NCCCCc2ccccc2)C1 (configuration not stated),inactive

row,SMILES,outcome
1,CN(C)CCOCCOc1ccc(Cl)c2ccccc12,inactive
2,O=C(Nc1cccc([N+](=O)[O-])c1)Nc1ccc(Cl)cn1,inactive
3,O=C(NCC(F)(F)F)c1ccc(S(=O)(=O)NCCc2ccc3c(c2)OCCO3)cc1,inactive
4,CC(=O)c1cnc(SCC(=O)O)nc1C,inactive
5,CN(C(=O)COC(=O)c1ccc(Br)o1)c1c(N)n(Cc2ccccc2)c(=O)[nH]c1=O,inactive
6,COc1ccc(CNC(=O)C2CCN(S(=O)(=O)c3ccc(SC)cc3)CC2)cc1,inactive
7,CCOC(=O)c1sc(NC(=O)c2sc(C)nc2C)nc1C,inactive
8,CCN(CC(=O)NCCc1ccccc1)S(=O)(=O)c1ccccc1,inactive
9,CCc1ccccc1OCC(=O)Nc1ccc2c(c1)OCCO2,inactive
10,CCN(CC)CCn1c2c(c(SCC(=O)Nc3ccc(C(C)C)cc3)nc1=O)CCC2,inactive
11,CCC(=O)c1ccc(OCC(=O)N(CC)CC2COc3ccccc3O2)cc1 (configuration not stated),inactive
12,CC(=O)Nc1ccc2nc(NC(=O)CS(=O)(=O)c3ccc(F)cc3)sc2c1,inactive
13,COc1ccc(NC(=O)CCC(=O)Nc2cc(OC)c(NC(=O)c3ccco3)cc2OC)c(OC)c1,inactive
14,COc1cc(NC(=O)CN(C)S(=O)(=O)c2ccc3nc(C)sc3c2)cc(OC)c1,inactive
15,CCCCn1c(SCC(=O)N2CCOCC2)nc2c1c(=O)n(C)c(=O)n2C,inactive
16,CSc1nnc(C2CCCN(CC(=O)Nc3ccccc3N3CCOCC3)C2)n1C(C)C (configuration not stated),inactive
17,Cc1cc2cc3n(c2nn1)N=C(Cl)CC3,inactive
18,CCOc1ccc(-c2n[nH]c(C)c2-c2ccccn2)c(O)c1,inactive
19,O=C(Nc1cc(F)ccc1F)c1ccc2c(=O)n3c(nc2c1)CCC3,inactive
20,COc1ccc(NC(=O)CC2C(=O)NC3CCCCC3N2C(=O)c2ccc(F)cc2)cc1 (configuration not stated),inactive
21,O=C(Nc1ccc(F)c([N+](=O)[O-])c1)C1CCCO1 (configuration not stated),inactive
22,CCOC(=O)c1[nH]cnc1C(=O)Nc1ccccc1C,inactive
23,O=C(c1ccccc1)N1CCN(C(=O)c2cc3nc(-c4ccccc4)cc(C(F)(F)F)n3n2)CC1,inactive

row,SMILES,outcome
1,O=S(=O)(Nc1ccccc1Br)c1cccs1,inactive
2,O=C(Nc1ccccc1C(=O)N1CCCCC1)c1ccco1,inactive
3,COc1cccc(N2CC(NS(=O)(=O)c3cccs3)CC2=O)c1 (configuration not stated),inactive
4,Cc1cn([C@H]2C[C@H](O)[C@@H](CNC(=O)[C@H](N)Cc3cccnc3)O2)c(=O)[nH]c1=O,inactive
5,COC(=O)c1cc(OCC(=O)NC2CCCc3ccccc32)cc(C(=O)OC)c1 (configuration not stated),inactive
6,O=C(Cc1ccccc1)NNC1CC(=O)N(c2ccc(Br)cc2)C1=O (configuration not stated),inactive
7,CCOC(=O)C1=C(c2ccccc2)NC(=S)NC1c1ccc(Cl)cc1 (configuration not stated),inactive
8,COc1ccc(-n2c(-c3ccc(Cl)cc3)n[nH]c2=S)c(OC)c1,inactive
9,COc1ccc(CC(=O)NC(C)CCc2ccccc2)cc1 (configuration not stated),inactive
10,C/C(CC(=O)NC(C)c1ccccc1)=N\NC(N)=S (configuration not stated),inactive
11,CN(C)c1ccc(C(=S)N2CCN(C(=S)Nc3ccc(Cl)cc3)CC2)cc1,inactive
12,CCCOc1ccc(/C=N/NC(=O)C2CC2)c(OCCC)c1,inactive
13,CCOC(=O)Cc1ncccc1C(=O)Nc1ccc(OC)cc1,inactive
14,COc1ccc(CN2C(=O)C(CC(=O)NCCCCc3ccccc3)CC(C(=O)N3CCOCC3)=C2C)cc1 (configuration not stated),inactive
15,CCOC(=O)c1c(NC(=O)COC(=O)c2ccc(S(=O)(=O)C(F)F)cc2)sc(C(=O)N(C)C)c1C,inactive
16,CC(=O)Nc1ccc(C(=O)NNC(=O)CCCCC(=O)NNC(=O)c2ccc(NC(C)=O)cc2)cc1,inactive
17,O=C(O)CC12CC3CC(C1)CC(n1ncc(NCc4ccc(F)cc4)c(Cl)c1=O)(C3)C2,inactive
18,CCOc1cc2c(Cl)ncnc2c(OCC)c1OCC,inactive
19,COc1ccc(N2CCN(C(=O)[C@@H](NC(=O)c3cc(OC)cc(OC)c3)C(C)C)CC2)cc1,inactive
20,O=C(NCCOc1ccccc1)c1ccccc1F,inactive
21,O=C(CSc1nnc(CN2CCCC2)n1-c1ccc(F)cc1)c1ccc2c(c1)OCO2,inactive
